Screening data deposited in PubChem by National Center for Advancing Translational Sciences (NCATS).
MCF10A rerep = inducers of DNA re-replication in MCF 10A breast cells | MCF 10A DNA re-replication, Hoechst nuclear intensity, 48 h | Potency, µM (top dose mostly 46.1 µM), actives largely listed as activators | actives 2.9% (n = 350,000); note: nearly all actives have a fitted effect of over 50% in size
ELG1 repair inh = blocks ELG1-dependent DNA repair in HEK293T cells | actives 2.3% (n = 330,000) | Potency, µM (doses to about 46.1 µM), most hits filed as inhibitors | AID 504467 | HEK293T ELG1-luciferase reporter, luminescence, 16 h; DNA damage induced by 5-fluorouridine; note: nearly all actives have a fitted effect of over 55% in size
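Overnight (16 hr) co-exposure of 2,000 cells/well to 5-fluorouridine and compound at 37 °C preceded detection. Luciferase was quantified via ONE-Glo luminescence; loss of signal denotes inhibition.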
KB-V1 MDR tox = KB-V1 MDR subline cytotoxicity; Potency, µM (highest dose often 46.1 µM), hits mostly cytotoxic; AID 1347076; actives 3.4% (n = 400,000); KB-V1 MDR cells viability, CellTiter-Glo, 72 h; note: nearly all actives have a fitted effect of over 60% in size
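KB-V1 MDR subline cells in DMEM (phenol-red free, 10% FBS) exposed to compounds in qHTS concentration series for 72 h at 37 degrees C. Viability read by CellTiter-Glo luminescence; concentration-effect curves fitted after normalization and correction.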
KB-3-1 cytotox = kills parental KB-3-1 adenocarcinoma cells; KB-3-1 viability, CellTiter-Glo ATP luminescence, 72 h; Potency, µM (top dose mostly 46.1 µM), usual class: cytotoxic; actives 1.4% (n = 400,000); AID 1347075; note: nearly all actives have a fitted effect of over 60% in size
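Multi-concentration cytotoxicity screen in KB-3-1 cells grown in DMEM lacking phenol red with 10% FBS. After 72 h at 37 °C with compound, ATP-dependent luminescence was recorded.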
SW480 rerep = inducers of DNA re-replication in SW480 colon cancer cells | SW480 DNA re-replication, Hoechst DNA content imaging, 48 h | Potency, µM (titrated, usually from 46.1 µM), hits mostly activators | actives 1.8% (n = 340,000) | AID 624297; note: nearly all actives have a fitted effect of over 55% in size
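Image-based read-out: total Hoechst fluorescence of nuclei (405 nm excitation, 500-530 nm emission), with hits raising the fraction of high-intensity nuclei. SW480 colon cells incubated 48 hr with compounds at 37 C.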
Of the large screens only hits and unclear results are named; the others gave an inactive call; ! = not confirmed by another sample. In the library only some 8.1% were active in any assay of this set; here they are far more common. Calls come from the whole dose curve; as a rule, active = well fitted curve in the direction sought with a large enough effect; inconclusive = small, poorly fitted or top-dose-only effect, or another doubt; inactive = no such curve, though single readings can be large; an effect the other way counts as inactive or inconclusive.

Cc1cccc(-c2nn3c(=O)cc(CN4CCN(C(=O)COc5ccc(Cl)cc5)CC4)nc3s2)c1	none (no result: MCF10A rerep, ELG1 repair inh, SW480 rerep)
Oc1ccccc1-[n+]1c(-c2ccccc2)cc(-c2ccccc2)cc1-c1ccccc1	ELG1 repair inh inconclusive, KB-3-1 cytotox inconclusive
COc1cc(O)cc2c1C(=O)O[C@@H](C)CCCC(=O)CCCCC2	none
CNC(=O)Nc1ccc(C(=O)N/N=C\C23CC[C@@H](O)CC2(O)CC[C@@H]2[C@@H]3CCC3(C)C(C4=CC(=O)OC4)CCC23O)cc1 (some centres not stated)	KB-3-1 cytotox inconclusive
Nc1ncnc2c1ncn2[C@@H]1O[C@H](COP(=O)(O)CP(=O)(O)O)[C@@H](O)[C@H]1O	KB-V1 MDR tox 15µM (no result: ELG1 repair inh)
COc1ccc(NC(=O)Nc2cccc3c2O[C@H](CN(C)C(=O)NC2CCCCC2)[C@@H](C)CN([C@H](C)CO)C3=O)cc1	none
CCOC(=O)[C@]12Cc3cc(OC)ccc3[C@H]1N(CC(=O)OC)C(=O)c1cc(OC)ccc12	KB-V1 MDR tox inconclusive, KB-3-1 cytotox 4.6µM (no result: MCF10A rerep, ELG1 repair inh, SW480 rerep)
COc1ccc(OCC(=O)N2CCN(CCc3ccccn3)CC2)cc1	none (no result: MCF10A rerep, ELG1 repair inh, SW480 rerep)
COc1ccc(-n2c(/C=C/c3ccc(O)c(O)c3)nc3ccccc3c2=O)cc1	MCF10A rerep inconclusive, ELG1 repair inh 18µM, SW480 rerep inconclusive
CCCOC(=O)c1ccc(-[n+]2c(-c3ccccc3)cc(-c3ccccc3)cc2-c2ccccc2)cc1	MCF10A rerep inconclusive, KB-3-1 cytotox 16µM
COc1cc2cc(C(=O)N3CC(COS(C)(=O)=O)c4ccc(O)cc43)[nH]c2c(OC)c1OC (configuration not stated)	KB-V1 MDR tox 0.0092µM, KB-3-1 cytotox inconclusive (no result: ELG1 repair inh)
CC(=O)c1ccc2c(c1)C1C(Cl)C(Sc3ccccc3[N+](=O)[O-])CC1C(c1ccccc1)N2 (configuration not stated)	ELG1 repair inh inconclusive, KB-V1 MDR tox inconclusive
NS(=O)(=O)c1cc([C@@]2(O)NC(=O)c3ccccc32)ccc1Cl	none (no result: ELG1 repair inh, KB-V1 MDR tox, KB-3-1 cytotox)
CCCCOP(=O)(OCCCC)C(Nc1ccc(C(=O)OCC)cc1)c1ccncc1 (configuration not stated)	MCF10A rerep inconclusive
C=C1C(=O)OC2CC(C)C3C=CC(=O)C3(C)C(O)C12 (configuration not stated)	KB-V1 MDR tox 3.7µM, KB-3-1 cytotox 3.3µM, SW480 rerep inconclusive (no result: ELG1 repair inh)
COc1ccc([C@H]2CC(=O)C=C(c3ccc4c5c(cccc35)CC4)C2)cc1	MCF10A rerep inconclusive
O=c1c2ccccc2[se]n1-c1ccccc1	MCF10A rerep inconclusive, KB-V1 MDR tox inconclusive, KB-3-1 cytotox inconclusive, SW480 rerep 18µM
Cc1ccc(OCCn2cccc2/C=C2/C(=O)NC(=O)N(Cc3ccco3)C2=O)cc1	MCF10A rerep inconclusive, ELG1 repair inh inconclusive
O=C(O)c1cccc2nc3ccccc3nc12	ELG1 repair inh inconclusive, SW480 rerep 8.2µM
Cc1ccc(C2C(=O)NC(=O)NC2=O)cc1	SW480 rerep 18µM (no result: ELG1 repair inh)
C#CC1(O)CCC2C3CCC4=CC(=O)CCC4(C)C3CCC21C (configuration not stated)	none (no result: ELG1 repair inh, KB-V1 MDR tox, KB-3-1 cytotox)
O=c1c2ccccc2nc(-c2ccccc2)n1-c1ccccc1	KB-V1 MDR tox inconclusive
CC12CCC(O)CC1CCC1C2CCC2(C)C(C3=CC(=O)OC3)C(O)CC12O (configuration not stated)	MCF10A rerep 2.1µM, KB-V1 MDR tox 4.1µM, KB-3-1 cytotox inconclusive, SW480 rerep 23µM (no result: ELG1 repair inh)
C/C(CC(=O)Nc1ccc(Cl)cn1)=N\NC(=O)Cc1cccs1	ELG1 repair inh inconclusive
O=C(O)CCCC[C@@H]1SC[C@@H]2NC(=O)N[C@@H]21	none (no result: ELG1 repair inh)
CCc1ccc(N2C(=O)NC(=O)/C(=C\c3cccn3CCOc3ccc(C(C)C)cc3)C2=O)cc1	MCF10A rerep 7.3µM, ELG1 repair inh inconclusive, KB-V1 MDR tox inconclusive, KB-3-1 cytotox inconclusive, SW480 rerep inconclusive
COc1ccc(-c2cc(-c3ccccc3)[n+](C)c(-c3ccccc3)c2)cc1	ELG1 repair inh inconclusive, KB-3-1 cytotox 3.3µM, SW480 rerep inconclusive
Cc1nc2ccccc2c(=O)n1-c1ccccc1[N+](=O)[O-]	none
CCN(CC)c1ccc(CNCCc2ccccc2F)cc1	MCF10A rerep inconclusive, ELG1 repair inh inconclusive, KB-V1 MDR tox 21µM, KB-3-1 cytotox inconclusive
O=C(CCCCCCCCCCC(=O)NCc1cccnc1)NCc1cccnc1	ELG1 repair inh 3.7µM, KB-V1 MDR tox inconclusive, KB-3-1 cytotox inconclusive
CCOP(=O)(/C(C#N)=C(\C)O)c1ccccc1 (configuration not stated)	none
CC(C)n1c(/C=C/[C@H](O)C[C@H](O)CC(=O)O)c(-c2ccc(F)cc2)c2ccccc21	KB-V1 MDR tox inconclusive, KB-3-1 cytotox inconclusive, SW480 rerep inconclusive (no result: ELG1 repair inh)
Fc1ccc(Cn2nnnc2CN2CCC(n3nnc4cc(C(F)(F)F)ccc43)CC2)cc1	MCF10A rerep 26µM, ELG1 repair inh inconclusive, KB-V1 MDR tox inconclusive
CCC1(C)CC(=O)NC(=O)C1	none (no result: ELG1 repair inh, KB-V1 MDR tox, KB-3-1 cytotox)
